Assays:
Assay in all cases: log2 ratio of Biotin-Ahx-Ub-VS probe labelling (fragment/DMSO); higher = less target engagement (more negative = stronger competition), active = hit call of the paper (q ≤ 0.05, log2 ratio ≤ -1)
Details in all cases: compound concentration: 200 uM; treatment time: 3 h
USP42 = target: T1, USP42 (UniProt Q9H9J4)
T1 sequence (whole entry): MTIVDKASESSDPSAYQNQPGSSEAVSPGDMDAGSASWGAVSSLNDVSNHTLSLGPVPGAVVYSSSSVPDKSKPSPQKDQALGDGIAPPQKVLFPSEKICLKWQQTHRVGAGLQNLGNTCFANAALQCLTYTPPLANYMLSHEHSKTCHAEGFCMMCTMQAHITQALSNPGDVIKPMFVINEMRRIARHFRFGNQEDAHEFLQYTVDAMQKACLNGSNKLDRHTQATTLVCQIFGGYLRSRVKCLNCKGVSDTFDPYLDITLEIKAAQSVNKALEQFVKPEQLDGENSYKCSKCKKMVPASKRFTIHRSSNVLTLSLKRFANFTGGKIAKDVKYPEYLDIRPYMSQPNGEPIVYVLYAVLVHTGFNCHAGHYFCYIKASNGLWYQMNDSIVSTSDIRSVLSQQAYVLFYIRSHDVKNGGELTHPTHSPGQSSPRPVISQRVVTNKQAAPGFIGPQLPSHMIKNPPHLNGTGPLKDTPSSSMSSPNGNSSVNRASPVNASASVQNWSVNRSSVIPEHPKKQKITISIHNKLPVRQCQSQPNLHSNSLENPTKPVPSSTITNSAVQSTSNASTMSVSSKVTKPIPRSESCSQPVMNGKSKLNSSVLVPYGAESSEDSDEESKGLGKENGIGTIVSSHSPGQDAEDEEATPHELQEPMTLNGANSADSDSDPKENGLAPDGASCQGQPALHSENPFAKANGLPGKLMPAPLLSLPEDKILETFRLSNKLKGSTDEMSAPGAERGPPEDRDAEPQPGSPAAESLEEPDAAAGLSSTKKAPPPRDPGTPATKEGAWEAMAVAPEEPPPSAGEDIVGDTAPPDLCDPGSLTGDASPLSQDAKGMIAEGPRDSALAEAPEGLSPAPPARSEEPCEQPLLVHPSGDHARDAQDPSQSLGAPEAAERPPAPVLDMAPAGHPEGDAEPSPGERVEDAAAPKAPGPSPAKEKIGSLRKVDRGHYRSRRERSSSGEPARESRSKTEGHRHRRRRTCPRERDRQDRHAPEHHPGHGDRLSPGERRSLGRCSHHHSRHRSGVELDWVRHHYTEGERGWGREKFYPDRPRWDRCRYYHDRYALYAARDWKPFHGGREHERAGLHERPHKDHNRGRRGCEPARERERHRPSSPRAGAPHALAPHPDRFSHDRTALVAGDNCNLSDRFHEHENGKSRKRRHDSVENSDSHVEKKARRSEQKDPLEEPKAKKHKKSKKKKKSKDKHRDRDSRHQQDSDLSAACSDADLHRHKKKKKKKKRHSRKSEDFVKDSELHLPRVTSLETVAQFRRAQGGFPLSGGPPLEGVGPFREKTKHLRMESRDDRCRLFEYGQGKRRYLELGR
In short: (§1)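 HEK293T lysate (495 µg per sample, in Tris/CHAPS/IGEPAL buffer with protease inhibitors) was treated in triplicate with fragment at 200 µM or with DMSO for 3 h. It was then treated with Biotin-Ahx-Ub-VS (0.5 µM final) for 1 h. Labelled DUBs were NeutrAvidin-enriched, digested with LysC and trypsin, and run by diaPASEF LC-MS/MS. Spectronaut label-free quantities were global-median-normalised. Values are average log2 ratios fragment/DMSO by unpaired t-test, using proteins with ≥2 unique peptides.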

USP46 = USP46 (UniProt P62068)
USP46, sequence (P62068 whole entry): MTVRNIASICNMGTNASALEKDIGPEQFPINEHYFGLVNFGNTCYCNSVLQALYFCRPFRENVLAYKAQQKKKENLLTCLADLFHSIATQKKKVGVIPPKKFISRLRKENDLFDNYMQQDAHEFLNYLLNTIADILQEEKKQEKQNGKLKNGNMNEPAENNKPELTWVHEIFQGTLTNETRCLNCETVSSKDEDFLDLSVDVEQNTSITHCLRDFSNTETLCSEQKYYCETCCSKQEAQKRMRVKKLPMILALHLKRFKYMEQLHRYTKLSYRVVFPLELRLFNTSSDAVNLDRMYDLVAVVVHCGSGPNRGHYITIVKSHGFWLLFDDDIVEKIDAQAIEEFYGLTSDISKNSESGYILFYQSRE
In short: as §1

USP47 = target: T2, USP47 (UniProt Q96K76)
T2 sequence (whole entry): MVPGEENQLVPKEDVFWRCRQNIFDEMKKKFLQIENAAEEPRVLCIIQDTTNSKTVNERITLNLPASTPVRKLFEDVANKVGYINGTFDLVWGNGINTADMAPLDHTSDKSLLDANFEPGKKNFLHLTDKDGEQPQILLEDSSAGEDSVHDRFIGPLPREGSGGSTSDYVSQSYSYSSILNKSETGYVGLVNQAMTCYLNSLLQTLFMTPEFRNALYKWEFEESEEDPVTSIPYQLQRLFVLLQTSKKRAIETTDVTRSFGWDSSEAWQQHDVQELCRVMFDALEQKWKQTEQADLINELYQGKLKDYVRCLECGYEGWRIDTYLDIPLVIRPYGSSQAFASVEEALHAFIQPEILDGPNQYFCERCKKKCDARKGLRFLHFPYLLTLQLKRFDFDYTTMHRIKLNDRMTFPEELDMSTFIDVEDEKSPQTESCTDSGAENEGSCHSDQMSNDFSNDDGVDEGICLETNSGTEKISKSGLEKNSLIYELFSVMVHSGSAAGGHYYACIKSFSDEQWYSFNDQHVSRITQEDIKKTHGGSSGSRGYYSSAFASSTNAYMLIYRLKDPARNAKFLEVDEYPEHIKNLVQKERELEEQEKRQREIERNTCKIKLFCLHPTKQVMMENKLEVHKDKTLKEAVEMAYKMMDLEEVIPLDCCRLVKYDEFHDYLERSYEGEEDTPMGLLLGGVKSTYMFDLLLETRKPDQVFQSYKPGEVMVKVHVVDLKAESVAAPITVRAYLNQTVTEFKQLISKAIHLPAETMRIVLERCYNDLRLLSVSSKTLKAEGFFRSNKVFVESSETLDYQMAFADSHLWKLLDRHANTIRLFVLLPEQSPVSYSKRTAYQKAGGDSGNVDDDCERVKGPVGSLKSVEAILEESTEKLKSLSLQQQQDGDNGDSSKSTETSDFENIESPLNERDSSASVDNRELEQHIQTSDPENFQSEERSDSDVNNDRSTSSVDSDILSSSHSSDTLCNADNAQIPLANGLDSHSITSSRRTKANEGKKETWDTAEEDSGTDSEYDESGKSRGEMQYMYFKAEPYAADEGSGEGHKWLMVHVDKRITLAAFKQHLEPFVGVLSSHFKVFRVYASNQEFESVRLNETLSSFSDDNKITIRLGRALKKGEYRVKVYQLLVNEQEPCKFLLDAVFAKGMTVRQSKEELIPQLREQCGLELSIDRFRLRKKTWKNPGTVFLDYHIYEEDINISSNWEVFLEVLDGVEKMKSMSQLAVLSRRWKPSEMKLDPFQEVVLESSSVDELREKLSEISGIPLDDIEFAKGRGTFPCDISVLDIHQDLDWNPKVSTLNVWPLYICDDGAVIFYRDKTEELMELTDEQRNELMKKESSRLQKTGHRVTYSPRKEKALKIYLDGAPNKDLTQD
In short: as §1

USP48 = target: T3, USP48 (UniProt Q86UV5)
T3 sequence (whole entry): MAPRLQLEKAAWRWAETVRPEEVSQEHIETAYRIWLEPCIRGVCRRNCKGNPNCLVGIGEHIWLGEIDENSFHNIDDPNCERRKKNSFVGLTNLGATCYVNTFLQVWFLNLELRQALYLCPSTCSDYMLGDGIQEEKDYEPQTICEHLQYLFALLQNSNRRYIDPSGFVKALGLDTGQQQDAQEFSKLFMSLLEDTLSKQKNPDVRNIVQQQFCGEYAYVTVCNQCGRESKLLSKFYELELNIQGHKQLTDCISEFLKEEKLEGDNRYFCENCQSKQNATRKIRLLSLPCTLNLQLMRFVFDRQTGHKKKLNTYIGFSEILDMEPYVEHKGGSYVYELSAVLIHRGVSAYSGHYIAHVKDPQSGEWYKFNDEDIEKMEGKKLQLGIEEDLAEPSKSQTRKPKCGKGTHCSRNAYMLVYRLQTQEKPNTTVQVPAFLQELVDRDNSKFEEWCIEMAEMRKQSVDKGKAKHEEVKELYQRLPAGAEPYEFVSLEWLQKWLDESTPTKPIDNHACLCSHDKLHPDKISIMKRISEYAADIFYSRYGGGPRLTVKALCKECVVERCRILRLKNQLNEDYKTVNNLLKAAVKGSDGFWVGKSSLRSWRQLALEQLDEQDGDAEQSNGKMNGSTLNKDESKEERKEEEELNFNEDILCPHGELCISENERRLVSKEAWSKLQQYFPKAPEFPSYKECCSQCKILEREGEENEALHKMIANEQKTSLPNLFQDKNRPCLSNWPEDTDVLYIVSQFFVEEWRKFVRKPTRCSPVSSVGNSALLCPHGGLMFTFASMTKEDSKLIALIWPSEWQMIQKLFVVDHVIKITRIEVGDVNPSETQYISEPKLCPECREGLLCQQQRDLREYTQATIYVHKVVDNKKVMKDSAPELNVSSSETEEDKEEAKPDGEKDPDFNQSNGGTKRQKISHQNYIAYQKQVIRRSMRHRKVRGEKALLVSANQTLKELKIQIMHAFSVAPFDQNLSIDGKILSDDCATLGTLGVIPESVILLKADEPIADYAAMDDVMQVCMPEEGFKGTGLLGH
In short: as §1

USP5 = target: T4, USP5 (UniProt P45974)
T4 sequence (whole entry): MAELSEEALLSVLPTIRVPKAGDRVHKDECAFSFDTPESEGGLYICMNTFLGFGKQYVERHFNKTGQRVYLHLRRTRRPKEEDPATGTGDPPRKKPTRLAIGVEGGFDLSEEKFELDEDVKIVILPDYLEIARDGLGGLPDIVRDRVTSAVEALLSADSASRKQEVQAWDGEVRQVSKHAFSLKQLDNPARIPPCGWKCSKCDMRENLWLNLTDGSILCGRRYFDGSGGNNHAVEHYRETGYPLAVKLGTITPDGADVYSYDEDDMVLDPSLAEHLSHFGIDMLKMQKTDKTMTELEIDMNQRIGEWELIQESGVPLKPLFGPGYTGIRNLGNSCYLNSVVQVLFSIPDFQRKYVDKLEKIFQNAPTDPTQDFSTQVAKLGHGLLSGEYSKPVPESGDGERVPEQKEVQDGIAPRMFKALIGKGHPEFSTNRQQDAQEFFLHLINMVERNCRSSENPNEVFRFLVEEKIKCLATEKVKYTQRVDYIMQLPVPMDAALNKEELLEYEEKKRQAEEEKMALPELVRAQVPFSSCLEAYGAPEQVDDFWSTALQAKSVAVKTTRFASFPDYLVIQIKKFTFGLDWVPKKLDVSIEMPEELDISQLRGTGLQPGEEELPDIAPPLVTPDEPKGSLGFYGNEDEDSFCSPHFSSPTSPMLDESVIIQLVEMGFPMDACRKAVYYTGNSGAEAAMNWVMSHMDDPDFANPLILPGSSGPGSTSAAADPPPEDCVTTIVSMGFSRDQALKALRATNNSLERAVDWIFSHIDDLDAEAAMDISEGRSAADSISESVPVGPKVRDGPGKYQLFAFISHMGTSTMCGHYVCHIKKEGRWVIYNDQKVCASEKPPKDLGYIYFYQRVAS
In short: as §1

USP54 = USP54 (UniProt Q70EL1)
In short: as §1

USP7 = USP7 (UniProt Q93009)
USP7, sequence (Q93009 whole entry, looked up): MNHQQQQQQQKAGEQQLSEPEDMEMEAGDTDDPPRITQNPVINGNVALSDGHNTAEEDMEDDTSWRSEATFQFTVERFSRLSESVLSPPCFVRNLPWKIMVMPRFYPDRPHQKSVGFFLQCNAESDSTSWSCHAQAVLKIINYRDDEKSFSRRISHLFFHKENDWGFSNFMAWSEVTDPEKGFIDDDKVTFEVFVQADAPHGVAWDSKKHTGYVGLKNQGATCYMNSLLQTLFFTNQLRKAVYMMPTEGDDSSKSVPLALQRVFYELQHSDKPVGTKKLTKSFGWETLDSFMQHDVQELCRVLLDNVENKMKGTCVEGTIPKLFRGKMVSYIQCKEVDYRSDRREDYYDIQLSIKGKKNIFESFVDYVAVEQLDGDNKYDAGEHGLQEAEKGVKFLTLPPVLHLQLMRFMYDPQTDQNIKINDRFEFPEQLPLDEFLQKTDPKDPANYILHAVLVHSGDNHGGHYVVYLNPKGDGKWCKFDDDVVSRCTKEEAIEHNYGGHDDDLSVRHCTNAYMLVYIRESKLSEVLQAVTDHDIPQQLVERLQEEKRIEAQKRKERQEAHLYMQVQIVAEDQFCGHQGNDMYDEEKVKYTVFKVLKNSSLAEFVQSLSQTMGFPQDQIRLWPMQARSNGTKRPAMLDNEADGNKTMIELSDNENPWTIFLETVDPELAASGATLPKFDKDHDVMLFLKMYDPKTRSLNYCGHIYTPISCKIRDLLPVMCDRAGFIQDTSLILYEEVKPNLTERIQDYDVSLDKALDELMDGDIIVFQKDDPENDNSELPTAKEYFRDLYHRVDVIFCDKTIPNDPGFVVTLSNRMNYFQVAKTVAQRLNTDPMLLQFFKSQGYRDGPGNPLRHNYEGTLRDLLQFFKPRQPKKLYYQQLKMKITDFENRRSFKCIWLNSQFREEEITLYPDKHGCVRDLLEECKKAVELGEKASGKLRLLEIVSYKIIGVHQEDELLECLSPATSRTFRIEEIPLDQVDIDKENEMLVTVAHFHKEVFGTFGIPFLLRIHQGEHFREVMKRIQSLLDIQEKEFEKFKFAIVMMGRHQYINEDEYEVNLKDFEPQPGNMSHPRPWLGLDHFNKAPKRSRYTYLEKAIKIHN
In short: as §1

USP8 = target: T5, USP8 (UniProt P40818)
T5 sequence (whole entry): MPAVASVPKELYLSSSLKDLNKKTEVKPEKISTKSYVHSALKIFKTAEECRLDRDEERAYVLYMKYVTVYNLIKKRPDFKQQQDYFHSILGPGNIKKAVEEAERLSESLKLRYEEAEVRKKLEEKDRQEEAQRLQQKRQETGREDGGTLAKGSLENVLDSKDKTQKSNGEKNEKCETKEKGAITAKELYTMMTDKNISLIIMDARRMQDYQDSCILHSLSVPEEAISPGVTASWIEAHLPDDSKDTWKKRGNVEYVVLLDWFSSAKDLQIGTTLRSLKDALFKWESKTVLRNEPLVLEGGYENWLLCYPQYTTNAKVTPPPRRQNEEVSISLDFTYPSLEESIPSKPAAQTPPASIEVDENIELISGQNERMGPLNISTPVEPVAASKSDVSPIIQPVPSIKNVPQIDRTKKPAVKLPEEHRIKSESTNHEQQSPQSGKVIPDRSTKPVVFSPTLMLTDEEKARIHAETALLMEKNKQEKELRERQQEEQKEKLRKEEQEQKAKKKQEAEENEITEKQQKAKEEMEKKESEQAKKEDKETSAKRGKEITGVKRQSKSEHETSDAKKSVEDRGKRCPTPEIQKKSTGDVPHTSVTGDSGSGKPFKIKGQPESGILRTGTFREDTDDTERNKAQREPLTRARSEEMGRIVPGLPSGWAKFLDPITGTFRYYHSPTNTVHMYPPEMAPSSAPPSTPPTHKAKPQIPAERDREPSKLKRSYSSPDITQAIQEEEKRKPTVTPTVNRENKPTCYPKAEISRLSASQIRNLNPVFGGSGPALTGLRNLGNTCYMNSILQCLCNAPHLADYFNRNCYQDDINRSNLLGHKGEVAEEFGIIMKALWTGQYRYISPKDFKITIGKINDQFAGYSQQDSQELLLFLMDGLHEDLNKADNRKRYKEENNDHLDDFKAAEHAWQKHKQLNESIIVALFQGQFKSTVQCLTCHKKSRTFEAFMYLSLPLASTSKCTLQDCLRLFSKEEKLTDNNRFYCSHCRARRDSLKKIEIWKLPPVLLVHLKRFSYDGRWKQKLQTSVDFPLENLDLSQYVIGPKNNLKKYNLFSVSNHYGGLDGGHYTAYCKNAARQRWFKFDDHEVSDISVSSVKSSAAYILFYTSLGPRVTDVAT
In short: as §1

USP9X = USP9X (UniProt Q93008)
USP9X, sequence (Q93008 whole entry): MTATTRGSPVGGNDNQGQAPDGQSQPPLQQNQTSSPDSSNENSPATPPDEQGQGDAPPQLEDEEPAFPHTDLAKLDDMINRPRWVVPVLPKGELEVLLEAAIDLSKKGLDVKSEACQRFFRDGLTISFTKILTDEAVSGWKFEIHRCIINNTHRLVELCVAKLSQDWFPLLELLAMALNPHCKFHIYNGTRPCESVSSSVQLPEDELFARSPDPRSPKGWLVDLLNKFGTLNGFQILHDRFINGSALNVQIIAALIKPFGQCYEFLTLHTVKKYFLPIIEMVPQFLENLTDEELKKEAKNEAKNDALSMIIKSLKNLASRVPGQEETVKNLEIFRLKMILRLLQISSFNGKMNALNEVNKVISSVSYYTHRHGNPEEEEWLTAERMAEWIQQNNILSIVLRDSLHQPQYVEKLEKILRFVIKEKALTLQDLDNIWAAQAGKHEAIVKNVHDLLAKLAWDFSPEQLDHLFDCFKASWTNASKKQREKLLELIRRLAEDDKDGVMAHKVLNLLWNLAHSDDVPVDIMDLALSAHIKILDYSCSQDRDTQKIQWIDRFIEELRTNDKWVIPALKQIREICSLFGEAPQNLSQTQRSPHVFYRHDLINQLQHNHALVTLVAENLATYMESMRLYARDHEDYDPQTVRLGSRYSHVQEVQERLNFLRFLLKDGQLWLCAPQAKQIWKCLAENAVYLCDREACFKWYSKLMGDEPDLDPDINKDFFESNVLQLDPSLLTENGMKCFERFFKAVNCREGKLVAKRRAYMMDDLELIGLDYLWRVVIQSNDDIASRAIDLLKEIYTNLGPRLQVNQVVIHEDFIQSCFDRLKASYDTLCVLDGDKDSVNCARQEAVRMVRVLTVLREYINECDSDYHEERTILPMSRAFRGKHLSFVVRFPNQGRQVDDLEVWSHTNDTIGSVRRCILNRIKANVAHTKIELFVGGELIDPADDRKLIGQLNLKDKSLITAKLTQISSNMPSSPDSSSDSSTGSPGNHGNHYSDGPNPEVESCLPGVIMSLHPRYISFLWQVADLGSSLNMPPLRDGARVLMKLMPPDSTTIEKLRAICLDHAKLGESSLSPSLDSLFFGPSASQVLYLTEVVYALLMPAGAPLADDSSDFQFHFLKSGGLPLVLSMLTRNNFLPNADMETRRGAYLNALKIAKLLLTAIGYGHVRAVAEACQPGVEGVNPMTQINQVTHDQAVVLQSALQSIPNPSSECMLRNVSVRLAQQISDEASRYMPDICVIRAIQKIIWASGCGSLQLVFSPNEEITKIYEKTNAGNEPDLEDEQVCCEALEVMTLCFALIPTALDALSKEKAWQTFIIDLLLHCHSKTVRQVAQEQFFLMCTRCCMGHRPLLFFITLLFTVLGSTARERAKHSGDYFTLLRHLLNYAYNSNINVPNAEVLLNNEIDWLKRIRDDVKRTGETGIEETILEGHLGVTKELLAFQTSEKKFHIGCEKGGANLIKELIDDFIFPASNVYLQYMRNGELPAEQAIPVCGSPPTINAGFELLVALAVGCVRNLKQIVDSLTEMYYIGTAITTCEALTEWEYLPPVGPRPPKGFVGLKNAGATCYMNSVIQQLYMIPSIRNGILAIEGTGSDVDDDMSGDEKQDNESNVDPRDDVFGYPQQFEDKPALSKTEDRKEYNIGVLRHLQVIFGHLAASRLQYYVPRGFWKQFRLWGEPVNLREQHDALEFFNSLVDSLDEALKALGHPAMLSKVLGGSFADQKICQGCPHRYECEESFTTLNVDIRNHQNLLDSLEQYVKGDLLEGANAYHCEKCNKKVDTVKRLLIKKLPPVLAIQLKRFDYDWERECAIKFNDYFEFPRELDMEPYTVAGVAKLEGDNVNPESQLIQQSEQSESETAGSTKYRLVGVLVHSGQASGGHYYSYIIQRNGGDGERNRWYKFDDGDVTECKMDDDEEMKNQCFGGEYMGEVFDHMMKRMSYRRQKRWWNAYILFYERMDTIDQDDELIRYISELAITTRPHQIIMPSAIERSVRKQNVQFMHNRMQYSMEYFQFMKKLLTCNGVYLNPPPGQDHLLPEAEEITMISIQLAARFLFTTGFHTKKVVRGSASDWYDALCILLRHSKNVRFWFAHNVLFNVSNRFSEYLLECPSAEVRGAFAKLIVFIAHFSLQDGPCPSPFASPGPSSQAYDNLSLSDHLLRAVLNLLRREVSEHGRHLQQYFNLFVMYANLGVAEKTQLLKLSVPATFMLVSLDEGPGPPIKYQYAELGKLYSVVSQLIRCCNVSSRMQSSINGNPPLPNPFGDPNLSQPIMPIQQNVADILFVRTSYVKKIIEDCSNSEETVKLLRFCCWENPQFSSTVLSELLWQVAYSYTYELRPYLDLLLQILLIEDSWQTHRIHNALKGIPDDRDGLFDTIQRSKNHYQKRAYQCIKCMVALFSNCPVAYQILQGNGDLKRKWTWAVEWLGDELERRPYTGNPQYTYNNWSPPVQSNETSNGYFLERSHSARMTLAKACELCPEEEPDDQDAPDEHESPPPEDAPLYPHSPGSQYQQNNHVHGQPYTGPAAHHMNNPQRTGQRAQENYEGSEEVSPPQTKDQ
In short: as §1

UniProt O00487 = target: UniProt O00487
UniProt O00487, sequence (O00487 whole entry): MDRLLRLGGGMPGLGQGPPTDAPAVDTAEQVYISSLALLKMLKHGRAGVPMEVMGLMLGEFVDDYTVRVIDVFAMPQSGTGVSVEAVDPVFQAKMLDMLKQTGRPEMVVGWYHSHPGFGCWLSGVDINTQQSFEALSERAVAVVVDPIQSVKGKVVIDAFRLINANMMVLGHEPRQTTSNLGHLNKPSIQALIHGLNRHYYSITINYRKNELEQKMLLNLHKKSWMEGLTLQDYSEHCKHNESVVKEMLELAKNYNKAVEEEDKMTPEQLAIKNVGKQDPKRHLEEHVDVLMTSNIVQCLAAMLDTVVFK
In short: as §1

Measured: log2 ratio of Biotin-Ahx-Ub-VS probe labelling

CNC(=O)C1(NC(=O)CCl)CCCCC1
inactive: USP42 -0.202 | USP46 0.0346 | USP47 0.28 | USP48 -0.00183 | USP5 0.148 | USP54 0.521 | USP7 -0.0838 | USP8 -0.173 | USP9X -0.228 | UniProt O00487 0.0455
